Inconclusive results are not listed. Calls of active or inactive are those of the source. Unless noted, calls follow the shape of the dose curve; as a rule, active = well fitted curve in the direction sought with a large enough effect in the repeat runs; inconclusive = weak or mixed curves; inactive = no such curve, though single readings can be large; an effect the other way counts as inactive or inconclusive.

Potency and outcome data for 25 compounds are collected here from PubChem BioAssay (Tox21).

The target in experiment [1] is Progesterone receptor (Homo sapiens) (UniProt P06401). In words: qHTS assay to identify small molecule agonists of the progesterone receptor (PR) signaling pathway (AID 1346784; calls by dose curve; also: nearly all actives have a fitted effect of over 30% in size). An outline of the steps: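 Fluorescence from LiveBLAzer B/G FRET substrate cleavage (2 hr, RT) reported PR activation in PR-UAS-bla HEK 293T cells treated 16 hr at 37C/5% CO2 with compounds; medium contained 2% charcoal-stripped FBS.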
Chain of Progesterone receptor (Homo sapiens) (P06401 whole entry, looked up): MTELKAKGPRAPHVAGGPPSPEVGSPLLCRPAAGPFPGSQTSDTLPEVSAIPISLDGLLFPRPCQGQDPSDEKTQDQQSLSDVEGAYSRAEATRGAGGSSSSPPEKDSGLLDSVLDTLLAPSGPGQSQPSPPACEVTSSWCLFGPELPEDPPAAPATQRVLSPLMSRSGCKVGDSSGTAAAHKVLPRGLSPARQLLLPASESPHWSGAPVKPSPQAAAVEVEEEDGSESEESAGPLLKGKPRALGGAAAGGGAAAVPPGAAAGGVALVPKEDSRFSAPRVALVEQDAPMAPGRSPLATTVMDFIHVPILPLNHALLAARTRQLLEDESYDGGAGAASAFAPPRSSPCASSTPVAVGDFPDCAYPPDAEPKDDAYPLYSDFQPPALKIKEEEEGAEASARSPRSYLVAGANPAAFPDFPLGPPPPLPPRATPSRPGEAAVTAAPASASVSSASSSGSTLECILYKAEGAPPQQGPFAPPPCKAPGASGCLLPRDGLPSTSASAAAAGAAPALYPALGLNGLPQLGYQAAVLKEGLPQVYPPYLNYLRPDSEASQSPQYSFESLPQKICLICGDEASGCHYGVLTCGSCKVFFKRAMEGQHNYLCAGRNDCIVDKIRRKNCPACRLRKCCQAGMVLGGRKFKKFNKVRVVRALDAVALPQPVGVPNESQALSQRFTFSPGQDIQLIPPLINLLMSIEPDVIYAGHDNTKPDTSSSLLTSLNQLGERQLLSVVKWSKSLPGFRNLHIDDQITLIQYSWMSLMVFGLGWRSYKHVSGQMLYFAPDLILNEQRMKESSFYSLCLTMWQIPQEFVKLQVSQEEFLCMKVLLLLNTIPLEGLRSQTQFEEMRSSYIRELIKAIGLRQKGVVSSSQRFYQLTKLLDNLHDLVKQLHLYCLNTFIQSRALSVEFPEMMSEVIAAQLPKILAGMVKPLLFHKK

A short description of experiment [2]: qHTS assay to identify small molecule antagonists of the progesterone receptor (PR) signaling pathway - cell viability counter screen (AID 1346798). Also: series mostly up to about 92 µM; nearly all actives have a fitted effect of over 50% in size. An outline of the steps:
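CellTiter-Glo luminescence; PR-UAS-bla HEK293T, 3,000 cells/well; compound + R5020, 16 hr, 37C/5% CO2; 30 min RT before read.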

Experiment [3] in a line: qHTS assay to identify small molecule agonists of the progesterone receptor (PR) signaling pathway - cell viability counter screen (AID 1346799; calls by dose curve; also: nearly all actives have a fitted effect of over 45% in size). An outline of the steps: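 In parallel with the beta-lactamase readout, cytotoxicity toward PR-UAS-bla HEK293T cells was measured by CellTiter-Glo luminescence following 16 hr compound incubation in 2% charcoal-stripped FBS medium.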

The nature of experiment [4]: qHTS assay to identify small molecule antagonists of the TGF-beta/Smad signaling pathway - cell viability counter screen (AID 1346824). Also: nearly all actives have a fitted effect of over 50% in size. An outline of the steps:
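SBE-bla HEK 293T cells were plated overnight at 37 C, then given compounds in DMSO plus TGF-beta1 (added as 0.25 ng/mL solution) for 5 hr. After the bla read, CellTiter-Glo was added to the same wells and luminescence read after 30 min at room temperature.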

Experiment [5] can be described thus: qHTS assay to identify small molecule agonists of the TGF-beta/Smad signaling pathway - cell viability counter screen (AID 1346829). Also: top concentration of the series differs between compounds; nearly all actives have a fitted effect of over 45% in size. The method in brief: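 Tox21 qHTS format: SBE-bla HEK 293T cells treated with DMSO-dissolved compounds for 5 hr; CellTiter-Glo luminescence after 30 min at room temperature.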
Experiment [6] is described as follows: qHTS assay to identify small molecule agonists of the TGF-beta/Smad signaling pathway (AID 1346859; active = well fitted activation curve with a large enough effect in the signal ratio in the repeat runs, not every such curve was filed as active; the % refers to the signal ratio; also: series mostly up to about 77 µM). An outline of the steps:
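After overnight seeding, SBE-bla HEK 293T cells are dosed with compounds in DMSO and kept 5 hr at 37 C, 5% CO2. LiveBLAzer-type FRET substrate is then applied for 2 hr at room temperature.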

The target of experiment [7] is Thyrotropin-releasing hormone receptor (Homo sapiens) (UniProt P34981). Description: qHTS assay to identify small molecule antagonists of the thyrotropin-releasing hormone receptor (TRHR) signaling pathway (AID 1346877; active = well fitted inhibition curve with a large enough effect in the repeat runs, not every such curve was filed as active; also: series mostly up to about 51 µM). An outline of the steps:
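Intracellular calcium fluorescence, read kinetically every second over 3 min, reports TRH-evoked signalling in HEK293 cells carrying TRHR. Test compounds were added 5 min ahead of a 1 nM TRH challenge.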

Experiment [8] has the same target. Description: qHTS assay to identify small molecule agonists of the thyrotropin-releasing hormone receptor (TRHR) signaling pathway (AID 1346891; calls by dose curve;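 also: HEK293 cells expressing TRHR with calcium dye readout; series mostly up to about 58 µM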). The method in brief:
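Compounds were tested as agonists at 15 concentrations, in triplicate, on TRHR-Hek293 cells; calcium-sensitive dye fluorescence was recorded for 3 min following addition.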

Experiment [9] is described as follows: Human pregnane X receptor (PXR) small molecule agonists, qHTS cell viability counter screen (AID 1346977). Also: nearly all actives have a fitted effect of over 50% in size. Also: potency is read from the fitted curve at half-maximal effect. The method in brief: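 Viability counter screen: CellTiter-Fluor signal in PXR-Luc HepG2 cells, 24hr compound exposure, 37C, 5% CO2.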
Experiment [10] concerns the target Progesterone receptor (Homo sapiens) (UniProt P06401). In words: qHTS assay to identify small molecule antagonists of the progesterone receptor (PR) signaling pathway (AID 1346795; active = well fitted inhibition curve with a large enough effect in the signal ratio in the repeat runs, not every such curve was filed as active; the % refers to the signal ratio; also: potency is read from the fitted curve at half-maximal effect). An outline of the steps:
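Fluorescence intensity measured 2 hr after adding beta-lactamase FRET substrate to PR-UAS-bla HEK293T cells that had been co-treated 16 hr with compound and 1 nM R5020 (final concentration) in 2% charcoal-stripped FBS.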

Chain of Thyrotropin-releasing hormone receptor (Homo sapiens) (P34981 whole entry, looked up): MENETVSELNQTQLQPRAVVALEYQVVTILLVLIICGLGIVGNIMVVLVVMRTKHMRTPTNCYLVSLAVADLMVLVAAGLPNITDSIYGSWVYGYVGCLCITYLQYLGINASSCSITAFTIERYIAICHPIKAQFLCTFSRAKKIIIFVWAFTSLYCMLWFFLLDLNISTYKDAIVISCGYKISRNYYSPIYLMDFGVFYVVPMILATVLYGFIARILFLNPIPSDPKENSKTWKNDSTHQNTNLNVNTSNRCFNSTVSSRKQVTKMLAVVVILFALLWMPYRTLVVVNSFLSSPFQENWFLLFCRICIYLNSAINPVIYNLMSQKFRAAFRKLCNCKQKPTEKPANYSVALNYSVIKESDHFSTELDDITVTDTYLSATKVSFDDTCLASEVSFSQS

With `CC1(C)CON(Cc2ccccc2Cl)C1=O`, the Potency entry in experiment [1], in experiment [2], in [3], in experiment [4] and in experiment [9] was “inactive” in each case. Further, the result in experiment [5], in experiment [6], in [7] and in [8] was inactive.
Turning to `Nc1cc(Cl)ccc1O`, the Potency result in experiment [1], in experiment [2], in [3], in experiment [4] and in experiment [9] was “inactive” throughout. The compound was classed as inactive in experiment [5], in experiment [6], in [7] and in experiment [8].
With `ClC(Cl)(Cl)C(Cl)(Cl)Cl`, the Potency entry in experiment [1], in experiment [10], in experiment [3], in [4] and in [9] was “inactive” each time. Also, the result in experiment [5] and in experiment [6] was inactive.
In the case of `O=c1oc2ccccc2c(O)c1C1CCCc2ccccc21` (configuration not stated), the Potency entry in experiment [1], in experiment [10], in experiment [2] and in experiment [9] was “inactive” throughout. Also, the compound was called inactive in experiment [5], in [6], in experiment [7] and in [8].
As to `CC(C)CP(=S)(S)CC(C)C`, the Potency result in experiment [1], in [4] and in experiment [9] was “inactive” each time. Further, the Potency in [10] was 0.486 µM (active). Besides, the compound was classed as inactive in experiment [5], in experiment [6], in experiment [7] and in experiment [8].
`CC(C)(C)NCC(O)c1cc(Cl)c(N)c(Cl)c1` (configuration not stated): the Potency result in experiment [10], in experiment [2], in experiment [3] and in experiment [4] was “inactive” throughout. Moreover, the result in experiment [5] and in experiment [6] was inactive.
`O=C1CN=C(c2ccccc2)c2cc([N+](=O)[O-])ccc2N1`: the Potency result in experiment [10], in experiment [2], in [3], in experiment [4] and in [9] was “inactive” throughout. In addition, the outcome in experiment [5], in experiment [6], in [7] and in experiment [8] was inactive.
Turning to `COP(N)(=S)Oc1ccccc1C(=O)OC(C)C` (configuration not stated), the Potency result in [1], in [2], in [3] and in experiment [9] was “inactive” in each case. The compound was called inactive in [5] and in [6].
Take `CCOP(=S)(OCC)Oc1ncn(-c2ccccc2)n1`: the Potency entry in experiment [1], in [2], in experiment [3] and in [9] was “inactive” each time. Further, the compound was called inactive in [5], in experiment [6], in [7] and in experiment [8].
Consider `Cc1cc(C)c(C(=O)P(=O)(C(=O)c2c(C)cc(C)cc2C)c2ccccc2)c(C)c1`, for which the Potency entry in experiment [10], in experiment [2], in experiment [3], in [4] and in experiment [9] was “inactive” each time. For the same compound, the call in [5], in experiment [6], in experiment [7] and in experiment [8] was inactive.
Turning to `CNC(=O)Oc1c(C(C)(C)C)cc(C)cc1C(C)(C)C`, the Potency result in experiment [10], in [2], in [3], in experiment [4] and in [9] was “inactive” in each case. The call in experiment [5], in [6], in experiment [7] and in experiment [8] was inactive.
Regarding `COc1cccc2c1cc([N+](=O)[O-])c1c(C(=O)O)cc3c(c12)OCO3`, the Potency entry in experiment [1], in experiment [2] and in experiment [4] was “inactive” each time. The outcome in [5], in experiment [7] and in experiment [8] was inactive. In experiment [9], the Potency is 12.2 µM (active).
In the case of `CCCSP(=S)(OCC)Oc1ccc(Cl)cc1Cl` (configuration not stated), the Potency result in experiment [1], in experiment [2], in [4] and in experiment [9] was “inactive” each time. Further, the compound was classed as inactive in experiment [5], in [6], in experiment [7] and in [8].
For the compound `O=P(O)(Oc1ccccc1)Oc1ccccc1`, the Potency result in [10], in experiment [2], in [3], in experiment [4] and in [9] was “inactive” in each case. The result in experiment [5], in experiment [6] and in experiment [8] was inactive.
Take `CC(CC(C#N)(c1ccccc1)c1ccccc1)N(C)C` (configuration not stated): the Potency result in experiment [1] and in experiment [4] was “inactive” throughout. In addition, the call in experiment [5], in [6], in experiment [7] and in [8] was inactive. The Potency in [9] is 48.3 µM (active).
As to `CC1=C(C(=O)Nc2ccccc2)S(=O)(=O)CCO1`, the Potency result in experiment [1] and in experiment [4] was “inactive” throughout. For the same compound, the compound was called inactive in experiment [5] and in experiment [6].
Consider `Nc1n[nH]c(N)n1`, for which the Potency result in [1], in experiment [3], in [4] and in [9] was “inactive” in each case. In addition, the compound was classed as inactive in experiment [5], in experiment [6] and in [8].
Turning to `COC(=O)C(C)Oc1ccc(Oc2ccc(Cl)cc2Cl)cc1` (configuration not stated), the Potency entry in experiment [1], in [2], in [4] and in experiment [9] was “inactive” in each case. In addition, the call in experiment [5] and in [6] was inactive.
With `O=C(CCCN1CCC(n2c(=O)[nH]c3ccccc32)CC1)c1ccc(F)cc1`, the Potency result in experiment [1] was “inactive”. Also, the result in experiment [5] and in experiment [6] was inactive.
Take `c1cc[c]([Hg][c]2ccccc2)cc1`: the Potency entry in experiment [1] and in experiment [2] was “inactive” in each case. Moreover, the outcome in [5], in experiment [6], in experiment [7] and in experiment [8] was inactive. Moreover, in [9], the Potency is 68.6 µM (active).
With `CCOP(=O)(OCC)OP(=O)(OCC)OCC`, the Potency entry in experiment [10], in [2], in experiment [3], in experiment [4] and in experiment [9] was “inactive” in each case. Further, the compound was classed as inactive in experiment [5], in [6] and in experiment [8].
`CCCCc1c(C)nc(NCC)[nH]c1=O`: the Potency result in experiment [10], in experiment [2], in experiment [3], in experiment [4] and in experiment [9] was “inactive” in each case. The outcome in [5], in experiment [6], in experiment [7] and in [8] was inactive.
Take `Cc1ccccc1CO[C@@H]1C[C@@]2(C(C)C)CC[C@]1(C)O2`: the Potency entry in experiment [10], in [2], in experiment [3], in experiment [4] and in experiment [9] was “inactive” each time. Moreover, the outcome in [5], in [6], in experiment [7] and in [8] was inactive.
`Nc1cnn(-c2ccccc2)c(=O)c1Cl`: the Potency result in [10], in [2], in experiment [3], in experiment [4] and in experiment [9] was “inactive” in each case. Further, the call in experiment [5], in experiment [6] and in experiment [8] was inactive.
Turning to `ClC(Br)Br`, the Potency result in experiment [10], in experiment [2], in [3], in experiment [4] and in experiment [9] was “inactive” each time. The compound was classed as inactive in [5], in experiment [6] and in [8].
